Calls of active or inactive are those of the source.
Experiments:
[1] = probe aNog binding to arrayed compounds – biochemical, biotinylated probe, 635/667 nm fluorescence, primary screen (AID 1115); settings: small-molecule microarray, higher = more signal;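 note: probe is biotinylated aNog protein used at 0.15 µg/mL for 1 h at 4 C; z-score combines 667 nm fluorescence of each spot with its signal to noise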
[2] = molecular target: Torsin-1A-interacting protein 1 (Homo sapiens) (UniProt Q5JTV8); test: compound microarray binding of lysate hLAP1 – cell lysate, small-molecule microarray, COS7 lysate, 635/667 nm fluorescence, primary screen (AID 1116); settings: 635 nm fluorescence, higher = more signal
Albumin (Bos taurus) = Albumin (Bos taurus) (UniProt P02769); test: compounds binding labelled BSA control protein – biochemical, small-molecule microarray, Alexa647 label, 635/667 nm fluorescence, artefact control for SMM control protein annotation, profiling panel (AID 1118); settings: BSA-A647 binding, fluorescence 635 nm, higher = more signal;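 note: score merges 667 nm emission intensity and signal-to-noise per printed compound spot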
[3] = probe aXIP binding to arrayed compounds – biochemical, NeuroSMM set, 635/667 nm fluorescence, primary screen (AID 1119); settings: small-molecule microarray, higher = more signal, called active from +8 up or from −8 down;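 note: probe is the protein aXip251-270 applied at 1 µg/mL to compound-printed slides; binding of probe to printed compounds measured as 667 nm fluorescence plus signal to noise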
[4] = probe aNOTCH3 binding on compound microarray – biochemical, small-molecule microarray, 635/667 nm fluorescence, primary screen (AID 1120); settings: higher = more signal;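 note: probe is a biotin-tagged antibody raised against NOTCH3 rather than NOTCH3 protein; score merges spot fluorescence near 667 nm with spot signal to noise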
[5] = probe aNOTCH2 binding on compound microarray – biochemical, small-molecule microarray, 635/667 nm fluorescence, primary screen (AID 1121); settings: higher = more signal;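 note: score merges feature fluorescence read at 667 nm with its signal to noise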
[6] = molecular target: Carbonic anhydrase 2 (Homo sapiens) (UniProt P00918); test: compounds binding carbonic anhydrase 2 – biochemical, small-molecule microarray, Alexa647-labelled CAII, profiling panel (AID 1122); settings: CAII-A647 binding fluorescence, higher = more signal
[7] = COS7 lysate on small-molecule microarray, probe aHis, 635 nm (AID 1123); settings: COS7 cell lysate, fluorescence, higher = more signal;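 note: z-score combines 667nm fluorescence intensity with signal-to-noise per printed compound spot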
[8] = probe aLAP1 signal on lysate-treated microarray – cell lysate, small-molecule microarray, COS7 lysate, primary screen (AID 1124); settings: probe aLAP1, fluorescence, higher = more signal;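 note: lysate comes from COS7 cells expressing LAP1 and is applied at 0.3 µg/mL; score merges spot fluorescence near 667 nm with signal-to-noise over triplicate slides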
Sam68 (KHDRBS1) = test: compounds binding KHDRBS1 protein – biochemical, small-molecule microarray, 635 nm fluorescence, primary screen (AID 1125); settings: higher = more signal;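 note: score merges 667 nm channel intensity with signal to noise over triplicate slides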
[9] = tested on: Chordin-like protein 2 (CHRDL2); test: compounds binding chordin-like 2 – biochemical, small-molecule microarray, 635 nm fluorescence, primary screen (AID 1126); settings: fluorescence 635 nm, higher = more signal;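 note: printed compound slides probed with Chrdl2 protein at 4 µg/mL for 1 h at 4 C; score merges 667 nm emission intensity with signal to noise over three replicate slides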
[10] = molecular target: Concanavalin-A (Canavalia ensiformis) (UniProt P02866); test: compounds binding concanavalin A lectin – biochemical, small-molecule microarray, Alexa647 label, 635 nm, artefact control for SMM control protein annotation, primary screen (AID 1127); settings: ConA-A647 binding fluorescence, higher = more signal;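 note: z combines 667 nm emission intensity with signal-to-noise across three replicate slides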
[11] = compounds binding Alexa647 anti-His antibody – biochemical, small-molecule microarray, 635 nm fluorescence, artefact control for SMM control protein annotation, primary screen (AID 1128); settings: higher = more signal;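 note: score merges feature fluorescence with signal-to-noise for each printed compound spot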
[12] = tested on: Human papillomavirus type 1a E7 protein (residues 1-88); test: HPV1a E7 small-molecule binders, primary screen, biochemical, small-molecule microarray, residues 1-88, 635 nm (AID 1129); settings: small-molecule microarray binding, fluorescence 635 nm; higher = more signal
[13] = molecular target: Focal adhesion kinase 1 (Homo sapiens) (UniProt Q05397); test: PTK2 protein binding on printed compound slides – biochemical, small-molecule microarray, 635/667 nm fluorescence, BSA, DTT, primary screen (AID 1130); settings: 635 nm fluorescence, higher = more signal;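 note: composite of spot emission at 667 nm and signal to noise over triplicate slides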
[14] = tested on: Fibrinogen (Alexa647-labelled); test: Alexa647-fibrinogen binding to printed small molecules – biochemical, small-molecule microarray, 635/667 nm fluorescence, artefact control for SMM control-protein annotation, profiling panel (AID 1131); settings: fibrinogen-A647 binding fluorescence, higher = more signal;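 note: z-score merges 667 nm fluorescence with per-spot signal-to-noise over triplicate slides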
[15] = molecular target: Follistatin (Homo sapiens) (UniProt P19883); test: FST protein binding to printed compounds – biochemical, small-molecule microarray, 635/667 nm fluorescence, primary screen (AID 1132); settings: 635 nm fluorescence, higher = more signal
[16] = molecular target: Fibroblast growth factor 2 (Homo sapiens) (UniProt P09038); test: basic fibroblast growth factor binding to printed compounds – biochemical, small-molecule microarray, 635/667 nm fluorescence, primary screen (AID 1133); settings: FGF2, fluorescence 635/667, higher = more signal
[17] = JC-1 mitochondrial potential readout, lung cancer cells – cell-based, A549, JC-1 fluorescence, basal, 24 h, 100 nL, profiling panel (AID 1138); settings: higher = more signal;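 note: A549 lung adenocarcinoma cells under basal conditions with no added stimulus; test concentration not given here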
Lefty1 = Lefty1 protein binding to printed compounds – biochemical, small-molecule microarray, 635/667 nm fluorescence, primary screen (AID 1139); settings: fluorescence 635/667, higher = more signal

Chain of Focal adhesion kinase 1 (Homo sapiens) (Q05397 whole entry, looked up): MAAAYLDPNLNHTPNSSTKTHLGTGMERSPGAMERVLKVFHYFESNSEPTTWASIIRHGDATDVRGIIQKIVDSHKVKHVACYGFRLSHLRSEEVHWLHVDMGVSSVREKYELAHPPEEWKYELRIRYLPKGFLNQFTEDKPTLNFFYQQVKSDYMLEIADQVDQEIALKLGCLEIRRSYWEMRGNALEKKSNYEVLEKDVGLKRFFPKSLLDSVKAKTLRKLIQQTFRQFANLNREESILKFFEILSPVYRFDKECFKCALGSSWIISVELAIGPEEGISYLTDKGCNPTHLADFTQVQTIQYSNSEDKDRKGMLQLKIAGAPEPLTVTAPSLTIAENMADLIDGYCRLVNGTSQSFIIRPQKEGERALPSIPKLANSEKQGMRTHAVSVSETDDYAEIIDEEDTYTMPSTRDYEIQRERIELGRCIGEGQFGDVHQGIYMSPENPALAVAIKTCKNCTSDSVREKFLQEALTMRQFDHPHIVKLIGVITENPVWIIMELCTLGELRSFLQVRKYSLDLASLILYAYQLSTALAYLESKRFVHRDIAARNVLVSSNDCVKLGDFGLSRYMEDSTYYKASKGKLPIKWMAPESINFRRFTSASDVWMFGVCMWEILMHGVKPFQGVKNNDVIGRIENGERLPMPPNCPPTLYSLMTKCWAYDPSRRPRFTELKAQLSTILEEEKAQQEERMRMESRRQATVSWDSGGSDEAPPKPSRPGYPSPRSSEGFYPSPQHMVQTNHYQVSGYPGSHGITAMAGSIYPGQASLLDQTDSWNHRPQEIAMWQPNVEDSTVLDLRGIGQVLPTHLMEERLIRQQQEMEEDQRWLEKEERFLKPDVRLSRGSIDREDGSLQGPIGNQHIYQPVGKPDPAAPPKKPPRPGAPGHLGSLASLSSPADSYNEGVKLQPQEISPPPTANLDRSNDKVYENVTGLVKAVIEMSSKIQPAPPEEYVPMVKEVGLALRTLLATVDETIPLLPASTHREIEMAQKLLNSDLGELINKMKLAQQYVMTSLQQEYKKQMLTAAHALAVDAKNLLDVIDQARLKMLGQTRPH
Chain of Concanavalin-A (Canavalia ensiformis) (P02866 whole entry, looked up): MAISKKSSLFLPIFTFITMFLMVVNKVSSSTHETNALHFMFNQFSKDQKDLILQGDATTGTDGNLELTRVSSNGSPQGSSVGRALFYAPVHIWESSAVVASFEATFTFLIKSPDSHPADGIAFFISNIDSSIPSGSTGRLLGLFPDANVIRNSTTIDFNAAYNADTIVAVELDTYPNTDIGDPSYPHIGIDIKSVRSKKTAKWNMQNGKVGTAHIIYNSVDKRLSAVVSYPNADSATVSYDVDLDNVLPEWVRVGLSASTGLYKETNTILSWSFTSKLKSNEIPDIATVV
Chain of Fibroblast growth factor 2 (Homo sapiens) (P09038 whole entry, looked up): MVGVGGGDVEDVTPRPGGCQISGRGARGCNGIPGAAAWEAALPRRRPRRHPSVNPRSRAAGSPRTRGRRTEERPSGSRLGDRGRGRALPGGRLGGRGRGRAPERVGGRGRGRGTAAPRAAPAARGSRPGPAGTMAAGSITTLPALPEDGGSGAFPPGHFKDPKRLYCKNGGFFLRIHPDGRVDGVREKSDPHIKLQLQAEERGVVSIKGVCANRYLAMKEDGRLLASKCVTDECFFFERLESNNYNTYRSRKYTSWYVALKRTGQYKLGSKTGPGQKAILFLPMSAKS
Chain of Torsin-1A-interacting protein 1 (Homo sapiens) (Q5JTV8 whole entry, looked up): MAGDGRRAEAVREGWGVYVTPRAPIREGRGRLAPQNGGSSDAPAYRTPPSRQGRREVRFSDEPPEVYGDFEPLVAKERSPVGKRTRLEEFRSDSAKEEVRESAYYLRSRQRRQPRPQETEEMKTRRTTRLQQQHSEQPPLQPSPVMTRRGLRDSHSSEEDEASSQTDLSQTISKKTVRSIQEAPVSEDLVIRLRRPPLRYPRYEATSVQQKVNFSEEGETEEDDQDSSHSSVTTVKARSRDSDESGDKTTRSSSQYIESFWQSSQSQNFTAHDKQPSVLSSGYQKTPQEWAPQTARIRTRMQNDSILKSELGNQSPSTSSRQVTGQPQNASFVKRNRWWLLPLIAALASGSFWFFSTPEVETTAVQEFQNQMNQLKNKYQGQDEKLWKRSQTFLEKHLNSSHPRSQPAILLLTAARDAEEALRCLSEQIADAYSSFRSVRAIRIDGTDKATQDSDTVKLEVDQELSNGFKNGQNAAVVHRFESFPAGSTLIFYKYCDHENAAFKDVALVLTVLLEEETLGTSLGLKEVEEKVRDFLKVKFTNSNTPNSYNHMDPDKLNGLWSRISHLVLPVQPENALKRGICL
Chain of Albumin (Bos taurus) (P02769 whole entry, looked up): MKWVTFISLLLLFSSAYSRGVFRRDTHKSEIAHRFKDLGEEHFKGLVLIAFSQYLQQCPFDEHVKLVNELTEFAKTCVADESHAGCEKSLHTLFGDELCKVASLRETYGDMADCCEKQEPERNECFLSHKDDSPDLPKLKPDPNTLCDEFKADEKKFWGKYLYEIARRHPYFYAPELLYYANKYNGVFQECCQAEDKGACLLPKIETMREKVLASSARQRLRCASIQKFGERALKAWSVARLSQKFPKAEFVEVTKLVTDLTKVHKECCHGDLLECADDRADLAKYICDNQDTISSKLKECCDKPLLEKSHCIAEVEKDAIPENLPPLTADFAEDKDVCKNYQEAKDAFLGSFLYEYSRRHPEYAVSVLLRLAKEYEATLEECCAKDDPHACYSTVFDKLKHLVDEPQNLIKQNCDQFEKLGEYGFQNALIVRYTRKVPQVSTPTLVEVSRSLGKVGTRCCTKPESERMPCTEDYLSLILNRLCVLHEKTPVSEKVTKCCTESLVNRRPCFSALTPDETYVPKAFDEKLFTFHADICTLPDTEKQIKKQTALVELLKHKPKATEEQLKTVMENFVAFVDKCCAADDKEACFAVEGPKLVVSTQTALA
Chain of Follistatin (Homo sapiens) (P19883 whole entry, looked up): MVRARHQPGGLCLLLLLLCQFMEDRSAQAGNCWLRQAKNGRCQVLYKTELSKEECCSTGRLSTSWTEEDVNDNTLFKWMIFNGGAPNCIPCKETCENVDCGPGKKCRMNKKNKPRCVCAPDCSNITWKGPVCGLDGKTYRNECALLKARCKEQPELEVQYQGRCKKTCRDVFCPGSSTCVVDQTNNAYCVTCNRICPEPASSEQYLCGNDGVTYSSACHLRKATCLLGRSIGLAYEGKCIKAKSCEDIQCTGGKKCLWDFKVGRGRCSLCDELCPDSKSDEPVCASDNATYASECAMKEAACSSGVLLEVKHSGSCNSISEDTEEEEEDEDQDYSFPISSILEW

Row | Compound | composite z-score [1] | composite z-score [2] | composite z-score (Albumin (Bos taurus)) | composite Z-score [3] | composite z-score [4] | composite z-score [5] | composite z-score [6] | composite z-score [7] | composite z-score [8] | composite z-score (Sam68 (KHDRBS1)) | composite z-score [9] | composite z-score [10] | composite z-score [11] | composite z-score [12] | composite z-score [13] | composite z-score [14] | composite z-score [15] | composite z-score [16] | z-score [17] | composite z-score (Lefty1)
1 | O=C(NO)[C@]1(Cc2ccccc2)N=C(c2ccc(OCCCO)cc2)O[C@@H]1c1ccccc1 | 0.168 | 0.395 | 0.847 | -0.876 (inactive) | -0.183 | -0.0909 | 0.678 | -0.359 | 0.0192 | -0.32 | -0.671 | -1.06 | -0.0837 | 0.0707 | -1 | 0.141 | -0.248 | -0.0928 | 2.09 | -0.458
2 | C=CCC(OC(C)=O)[C@@H]1[C@@H](N(Cc2cccc3ccccc23)C(=O)Cc2ccc(OC)cc2)c2cc(OCCCO)ccc2N1C(=O)Cc1ccc(OC)cc1 (stereo not given in full) | 0.277 | -0.0539 | 0.73 | -0.199 (inactive) | -0.0373 | -0.104 | 0.207 | 0.624 | 0.163 | 0.0025 | 0.0487 | -0.532 | -0.28 | -0.418 | -0.238 | 0.849 | 0.148 | -0.0722 | 0.537 | -0.392
3 | O=C(N1CCCCC1)[C@@]1(Cc2ccccc2)N=C(c2ccc(OCCCO)cc2)O[C@H]1c1ccccc1 | 1.9 | 2.95 | 0.955 | 0.0926 (inactive) | 0.214 | 0.308 | 0.797 | 3 | 0.849 | 1.23 | -1.34 | 1.11 | 2.02 | 1.07 | 1.42 | 0.124 | 0.622 | -0.12 | -0.741 | -0.341
4 | CC(C)[Si](C#C[Si](C(C)C)(C(C)C)C(C)C)(O[C@H](C)c1cn([C@H](C)c2ccccc2)nn1)C(C)C | 0.444 | 0.245 | -0.0001 | -0.097 (inactive) | -0.122 | -0.0632 | 0.66 | 0.386 | -0.13 | 1.16 | 0.0747 | 0.927 | 0.467 | 0.796 | 0.768 | 0.179 | 0.465 | 0.261 | 1.8 | 0.751
5 | CC(C)NC(=O)[C@@H]1c2ccccc2C(=O)N(Cc2cc(F)cc(C(F)(F)F)c2)[C@H]1c1ccc(CO)cc1 | 0.27 | 0.0026 | -0.448 | 0.115 (inactive) | -0.402 | -0.111 | 0.741 | 1.34 | -0.126 | -0.096 | -0.556 | -0.94 | -0.905 | -0.194 | 0.434 | -1.41 | -1.12 | -0.612 | 2.84 | -1.89
6 | C=C1C=C(Br)C2(OCCCO2)[C@H]2OC12 (stereo not given in full) | -0.491 | -0.0068 | -0.888 | 2.51 (inactive) | 0.0642 | -0.148 | -0.128 | -0.529 | -0.0289 | -0.404 | 0.646 | -0.71 | -1.16 | -0.315 | 0.0354 | -1.01 | 0.442 | 0.245 | 0.939 | 0.743
7 | COC(=O)[C@@]1(CCC(=O)OC(C)(C)C)COC(c2ccc(OCCCO)cc2)=N1 | 0.424 | -0.123 | -1.01 | -0.378 (inactive) | -0.239 | -0.147 | 0.558 | 0.214 | 0.993 | -0.724 | -2.22 | -1.8 | -1.22 | -1.66 | -0.15 | -2.51 | -2.21 | -1.64 | -0.122 | -2.55
8 | [N-]=[N+]=NCc1ccccc1C[C@@]1(C(=O)NCc2ccccc2)N=C(c2ccc(OCCCO)cc2)O[C@@H]1c1ccccc1 | 0.868 | 0.595 | 0.825 | 0.109 (inactive) | 0.0562 | -0.0389 | 0.28 | 0.86 | -0.401 | 0.474 | -1.01 | 0.266 | 1.87 | 1.13 | 0.621 | 0.483 | 0.327 | -0.165 | 1.79 | -0.698
9 | C=CCOC(=O)[C@H]1[C@@H]2C(=O)O[C@@H](c3ccccc3)[C@@H](c3ccccc3)N2[C@@H](c2ccc(OCCOC(=O)[C@H]3C[C@H]4C(=O)N5CCC[C@H]5C(=O)N4[C@H]3c3cccc(OCCO)c3)cc2)[C@]12C(=O)Nc1ccccc12 | 0.228 | 0.925 | -0.592 | 1.51 (inactive) | -0.0647 | -0.0424 | 0.466 | 2.31 | -0.103 | 1.31 | 1.37 | 0.96 | 1.34 | 1.16 | 0.903 | 0.47 | 1.34 | 1.57 | -0.851 | 0.628
10 | COc1ccc(CCNC(=O)[C@@]2(Sc3ccc(C)cc3)CC(=O)N(Cc3ccccc3)[C@@H]2c2ccc(CO)cc2I)cc1 | 0.0805 | -0.72 | -0.605 | -0.224 (inactive) | -0.289 | -0.2 | 0.377 | 0.666 | 2.03 | 0.247 | -0.974 | 0.508 | 1.06 | 0.408 | 0.0363 | -0.718 | -0.168 | -0.662 | 2.51 | -0.89
11 | C=CCNC(=O)[C@H]1[C@@H]2C(=O)O[C@@H](c3ccccc3)[C@@H](c3ccccc3)N2[C@@H](c2ccccc2OCCO)[C@]12C(=O)N(C(=O)OCCOC)c1ccc(C#CCCO)cc12 | 1.23 | 0.985 | 0.0097 | 0.433 (inactive) | 0.142 | 0.399 | 0.417 | 1.79 | 0.665 | 1.32 | 1.18 | 1.11 | 1.34 | 1.09 | 1.02 | 0.614 | 1.42 | 1.72 | 1.7 | 0.817
12 | COc1ccc([Si](C)(C)[C@H]2[C@H](CCO)O[C@@]3(C(=O)N(Cc4ccc(N5C(=O)c6cccc7cccc5c67)cc4)c4ccccc43)[C@@H]2C)cc1 | 0.467 | 0.18 | 0.258 | 0.466 (inactive) | -0.214 | -0.123 | 0.346 | 0.249 | 0.0741 | -0.465 | -1.06 | 0.609 | 0.21 | -0.141 | -0.266 | 0.193 | -0.771 | -0.611 | 1.9 | -0.255
13 | C=CCC(OC(C)=O)[C@@H]1[C@@H](N(Cc2cccc3ccccc23)C(=O)c2cccc3ccccc23)c2cc(OCCCO)ccc2N1C(=O)Cc1ccc(OC)cc1 (stereo not given in full) | 0.466 | 0.703 | 0.107 | 0.464 (inactive) | 0.128 | -0.0797 | 0.447 | 1.04 | 0.484 | 0.457 | 0.0561 | -0.653 | 0.856 | 0.0512 | -0.0125 | 0.263 | 0.921 | 0.103 | 0.924 | 0.306
14 | CC(C)C(CO)N1C(=O)[C@@H]2[C@H]3C(=O)OCC=C[C@H]3OC23C=CCN(Cc2ccccc2)C(=O)[C@@H]13 (stereo not given in full) | 0.0342 | -0.207 | -1.27 | -0.0662 (inactive) | 0.271 | -0.154 | 0.833 | -0.635 | -0.733 | -0.69 | -1.02 | -2.22 | -1.88 | -1.62 | -0.778 | -1.48 | -0.317 | -0.392 | 0.792 | -0.375
15 | Cc1ccc(N2C(=O)c3ccccc3[C@](C)(C(=O)NC3CC3)[C@@H]2c2ccc(CO)cc2)nc1 | 0.0265 | 1.26 | -0.0191 | 0.186 (inactive) | -0.132 | -0.0698 | 0.78 | 0.529 | 1.18 | -0.501 | 0.407 | -0.816 | -0.373 | -0.644 | -0.0892 | -0.777 | 1.22 | 0.373 | 1.13 | -0.105
16 | C[N+](C)(C)CCCC[C@@H]1NC(=O)[C@H]2C[C@@H](C(=O)NCCCCCN)[C@@H](c3cccc(OCCO)c3)N2C1=O | 0.708 | 1.91 | 0.913 | 0.268 (inactive) | 0.23 | -0.0633 | 0.801 | 2.41 | 1.34 | 0.965 | -0.0742 | 1.13 | 2.45 | 1.07 | 0.535 | 0.789 | 1.19 | 0.327 | -0.102 | 0.17

Source: PubChem BioAssay
